Compounds with a hit are over-represented: about 7.2% of the library has one in this group of screens.
TSHR ag: qHTS Assay for Agonists of the Thyroid Stimulating Hormone Receptor; Potency, µM (top dose mostly 57.1 µM), for the others: top-dose activation, usual class: activators; 73,000 tested, 0.48% active; HEK293-CNG-TSHR cells (CNG channel as cAMP sensor), membrane potential dye, cAMP; Thyrotropin receptor (Homo sapiens), P16473; active means well fitted activation curve with a large enough effect in the main read-out, with a control signal flat, not every such curve was filed as active; inconclusive means small, poorly fitted or top-dose-only effect, or a change in a side signal; inactive means no such curve, though single readings can be large or run the other way; % of control where 0% means no effect;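 further: the control signal comes from parental cells without the receptor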
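HEK 293 cells stably expressing TSHR and a modified CNG channel, with CNG-only parental cells as counterscreen, were preloaded 60 min at room temperature with membrane potential dye containing 100 uM RO 20-1724. Compound exposure was 30 min, and depolarization was read as fluorescence at 590 nm.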
ERK AVP inh: qHTS Assay for Inhibitors of the ERK Signaling Pathway using a Homogeneous Screening Assay | HEK293-V1b, vasopressin-stimulated pERK AlphaScreen | 72,000 tested, 0.99% active | Potency, µM (highest dose often 57.5 µM), inactives show top-dose activity, negative = inhibition, usual class: inhibitors | AID 995, 2007; further: on the % scale 0 is the no-effect control and ±100 the full control effect; nearly all actives have a fitted effect of over 55% in size
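qHTS, compounds titrated on V1b-expressing HEK293 cells. Preincubation 30 min at 37C, vasopressin 25 nM for 5 min, lysis 10 min, bead incubation 5 hr at room temperature.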
FLuc inh: qHTS Assay for Inhibitors of Firefly Luciferase. Luciferin 4-monooxygenase (Photinus pyralis), P08659. purified firefly luciferase, luminescence, 8 min. Potency, µM (doses to about 57.1 µM), inactives show top-dose activity change, negative = inhibition, usual class: inhibitors. 72,000 tested, 2.2% active; further: on the % scale 0 is the no-effect control and ±100 the full control effect; nearly all actives have a fitted effect of over 40% in size
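qHTS concentration-response profiling: light output of P. pyralis luciferase with luciferin and 10 uM ATP, imidazole buffer pH 7.2. Read by luminescence after 8-min room-temperature incubation.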
Tau filament bind: qHTS Assay for Tau Filament Binding; Microtubule-associated protein tau (Homo sapiens), P10636; recombinant tau filaments, thioflavin S fluorescence, 15 h; filaments grown with octadecylsulfate alongside compound; Potency, µM (top dose mostly 57.1 µM), without a hit: top-dose activity change, negative = inhibition; 71,000 tested, 2% active;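 further: on the % scale 0 is the no-effect control and ±100 the full control effect; actives lower thioflavin S fluorescence by blocking filaments or displacing dye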
Target sequence (P10636 whole entry, looked up): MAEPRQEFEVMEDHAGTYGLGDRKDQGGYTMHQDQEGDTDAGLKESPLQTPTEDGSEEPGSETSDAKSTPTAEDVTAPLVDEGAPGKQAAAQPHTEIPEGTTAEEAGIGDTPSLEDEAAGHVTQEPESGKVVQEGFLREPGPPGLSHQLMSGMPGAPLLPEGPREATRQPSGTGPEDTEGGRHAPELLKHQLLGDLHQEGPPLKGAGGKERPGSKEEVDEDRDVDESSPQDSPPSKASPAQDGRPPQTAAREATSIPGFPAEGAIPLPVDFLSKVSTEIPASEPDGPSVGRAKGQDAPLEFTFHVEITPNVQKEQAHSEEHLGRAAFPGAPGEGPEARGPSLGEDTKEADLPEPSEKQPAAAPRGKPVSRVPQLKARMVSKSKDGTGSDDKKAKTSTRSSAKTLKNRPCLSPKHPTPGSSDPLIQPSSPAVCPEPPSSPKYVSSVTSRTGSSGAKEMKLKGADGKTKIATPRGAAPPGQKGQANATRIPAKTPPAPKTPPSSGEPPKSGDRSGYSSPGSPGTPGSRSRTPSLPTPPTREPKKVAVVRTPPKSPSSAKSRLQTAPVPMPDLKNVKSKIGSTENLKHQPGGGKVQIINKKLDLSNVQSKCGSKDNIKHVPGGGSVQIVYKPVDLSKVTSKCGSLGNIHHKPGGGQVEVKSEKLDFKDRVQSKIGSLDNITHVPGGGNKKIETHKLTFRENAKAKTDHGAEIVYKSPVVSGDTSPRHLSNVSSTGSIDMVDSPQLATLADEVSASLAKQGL
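Tau 2 uM in ThS buffer dispensed; compound added; 60 uM ODS added (finals 1 uM tau, 30 uM ODS); 15 h 37 C; fluor ex450/em510.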
Bst PK mod: Pyruvate Kinase | purified pyruvate kinase, luminescence ATP production; ribose 5-phosphate activator present at AC10 | AID 361, 2006 | 51,000 tested, 1.2% active | Potency, µM; in the data active means potency below about 11 µM; inconclusive means mostly about 12 µM to 25 µM;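 the screen sought inhibitors and activators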;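 further: scaled between full activation by ribose 5 phosphate and full inhibition by luteolin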
HEK293 cAMP ctrl: qHTS Assay for Agonists of the Thyroid Stimulating Hormone Receptor: Activators of Intracellular cAMP Concentrations in Parental HEK 293; 73,000 tested, 2.5% active; Potency, µM (top dose mostly 57.1 µM), for inactives: top-dose activation, most hits filed as activators; parental HEK293 CNG cAMP sensor, membrane potential fluorescence; further: % of control where 0% means no effect; nearly all actives have a fitted effect of over 55% in size
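Parental HEK 293 cells stably expressing a cAMP-gated CNG channel were loaded with membrane potential dye containing 100 uM RO 20-1724 for 60 min. Compound added for 30 min; depolarization read as fluorescence intensity at 590 nm.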
Active calls of the source: *; i = inactive; ? = inconclusive; · = no result given; [ ] = dose if it differs, or a comment. Unless noted, the call rests on the fitted dose curve; in most records, active means well fitted curve in the direction sought with a large enough effect; inconclusive means small, poorly fitted or top-dose-only effect, or another doubt; inactive means no such curve, though single readings can be large; an effect the other way counts as inactive or inconclusive. Potency means the concentration at half of the fitted maximal effect.

SMILES	TSHR ag	ERK AVP inh	FLuc inh	Tau filament bind	Bst PK mod	HEK293 cAMP ctrl
Cc1ccc(-c2nnn(CC(=O)N(Cc3ccco3)C(C(=O)NC(C)(C)C)c3cccs3)n2)o1 (stereo not given)	?	-17%	0%	-8%	>57	20µM*
Clc1ccc(-c2nnc(N3CCCC3)nn2)cc1	-49%	-16%	-3%	13µM*	·	-29%
CCC(=O)Oc1ccc(C(CC)C(CC)c2ccc(OC(=O)CC)cc2)cc1 (stereo not given)	·	·	0%[25.5 µM]	·	>26	·
C=CCNc1ncnc2c1cnn2-c1cccc(C)c1	-7%	·	10µM*	10%	·	12%
c1ccc(-c2noc(-c3cccnc3)n2)nc1	?	-22%	?	-3%	·	?
CC(CCC(=O)O)C1CCC2C3CC[C@H]4CC(O)CC[C@@]4(C)C3C=C[C@]12C (stereo not given in full)	·	-4%	·	·	·	·
COc1cccc(CNc2ccc(S(N)(=O)=O)cc2)c1OC	2%	-10%	-9%	-1%	>57	20%
CC(C)[C@H](NC(=O)OCc1ccccc1)C(=O)N[C@H](C=O)Cc1ccccc1	-2%	9%	-5%	-15%	·	15%
Cc1ccc([C@@]2(C)CC/C(=N/N=C3\CC[C@](C)(c4ccc(C)c(C)c4)c4cc(C)c(C)cc43)c3cc(C)c(C)cc32)cc1C	2%[11.4 µM]	4%[11.5 µM]	2%[11.4 µM]	7%[11.4 µM]	·	1%[11.4 µM]
Cn1c(=O)c2nc(-c3ccccc3)oc2c2ccccc21	?	-2%	-3%	212%	0.43*	?
O=C(O)c1cc(-c2ccc3c(c2)OCO3)nc2ccccc12	8%	-11%	-27%	4%	>11	5%
c1ncc(-c2ccoc2)c(NC2CC2)n1	?	-1%	-1%[2.29 µM]	66%	·	4µM*
COC(=O)[C@@]1(Cc2ccc(OC)cc2)[C@H]2c3cc(C(=O)N(C)C)n(Cc4ccc(OC(F)(F)F)cc4)c3C[C@H]2CN1C(=O)c1ccccc1	?	17%	·	-1%	·	?
Cn1cccc1C(=O)N1CCC2(CCCN(c3cccc(-c4ccccc4)c3)C2)CC1	18%	-7%	1%[11.4 µM]	23%	·	10%
Cc1ccc(-c2nnn(CC(=O)N(Cc3cccs3)C(C(=O)NC(C)(C)C)c3ccc(C)o3)n2)o1 (stereo not given)	?	9%	-27%	32%	>57	25µM*
C/C(CCN1CCCc2nc(C)c(C)cc21)=N\OC[C@@H](C)[C@H](OCc1ccccc1)C(C)C	5%[11.4 µM]	17%[11.5 µM]	0%[11.4 µM]	·	·	11%[11.4 µM]
Cc1ccc(-c2cc(-c3nnc(SCC(=O)N(C)CCC#N)n3N)c3ccccc3n2)cc1	·	?	13µM*	14%	i	-7%
Nc1nc(Cl)nc2c1ncn2[C@@H]1O[C@H](CO)[C@@H](O)[C@H]1O	·	10µM*	0%[25.5 µM]	·	>26	·
O=S(=O)(c1ccccc1)N1CCC[C@@]2(CCN(Cc3ccccc3)C2)C1	?	5%	1%[11.4 µM]	-3%	·	?
COCCNc1ncnc2ccc(-c3ccc(N(C)C)cc3)cc12	-1%	?	0%[2.29 µM]	16µM*	·	-5%
O=C(Nc1ccc2nc(-c3cccs3)c(-c3cccs3)nc2c1)N1CCOCC1	2%	-25%	2%	227%	·	8%
c1cncc(C2Nc3ccccc3-c3nc4ccccc4n32)c1 (stereo not given)	28%	-4%	-23%	11%	·	4%
C[N+](C)(C)/N=C\c1ccc(O)c(O)c1	2%[11.4 µM]	-1%[11.5 µM]	2%[11.4 µM]	7%[11.4 µM]	·	-1%[11.4 µM]
COc1ccc(OC)c(CN2CCN(C(=O)c3cccc4ccccc34)CC2)c1	10%	-14%	3%	-3%	7.4*	20%
COC(=O)N1CCC2(CCN(Cc3ccccc3OC)CC2)CC1	5%	-2%	2%[11.4 µM]	11%	·	-3%
SMILES	TSHR ag	ERK AVP inh	FLuc inh	Tau filament bind	Bst PK mod	HEK293 cAMP ctrl
O=C(COC(=O)c1cccnc1)c1ccc(Cl)cc1	1%	-1%	16µM*	?	·	-1%
COc1ccc(OCC(=O)Nc2ccc3c(c2)nc(CCN2CCOCC2)n3C)cc1	-1%	-11%	25µM*	-18%	i	-18%
COc1ccc(NC(=O)c2c(OC)cccc2OC)c(OC)c1	-1%	-11%	-2%	16µM*	>57	-5%
CCOC(=O)CSc1nnc(-c2ccc(Cl)cc2Cl)o1	?	-4%	13µM*	8%	·	?
Cc1nc2cc(-c3ccccc3)ccc2o1	-4%	1%	16µM*	-1%	·	0%
COc1ccc(/C=N/n2c(N)nc3ccccc32)cc1OC	10%	-26%	6.3µM*	143%	8.4*	20%
CC1=C(C(=O)N(C)Cc2ccccc2)C2(CCC(C)CC2)OC1=O (stereo not given)	?	40%	2%	-19%	·	6.3µM*
O=C(Nc1ccc(N2CCOCC2)cc1)c1cc2ccccc2o1	-5%	·	·	·	·	0%
Cn1c(C[C@@H](O)c2nc3ccccc3n2C)nc2ccccc21	-1%[11.4 µM]	-26%[11.5 µM]	2%[11.4 µM]	-11%[11.4 µM]	·	11%[11.4 µM]
CCC(=O)N1CCc2cc(Br)cc(S(=O)(=O)N3CCCCCC3)c21	3%[11.4 µM]	-10%	-1%	45%	>57	21%
COc1ccc(C(c2nnnn2C2CCCC2)N2CCC(C)CC2)c(OC)c1 (stereo not given)	?	9%	0%	-2%	>57	16µM*
CCC(=O)c1ccc(OCC(=O)O)cc1	1%	13%	-5%	1%	>57	4%
O=C(CCc1ccc(O)cc1)c1c(O)cc(O)cc1O[C@@H]1O[C@@H](CO)[C@@H](O)[C@@H](O)[C@H]1O	-3%	·	0%[11.4 µM]	?	·	7%
CCOC(=O)c1ccc(N)cc1	-12%[25.6 µM]	-3%	2%[25.5 µM]	4%[25.6 µM]	·	-3%[25.6 µM]
CN(C)c1ccc(-c2nc(N3CCNCC3)c3ccccc3n2)cc1	?	-7%	-6%[2.29 µM]	3.2µM*	·	-78%
O=c1cnc2cnc(Oc3cccc(Cl)c3)nc2n1C1CC1	21%	-13%	0%[11.4 µM]	1%	·	7%
O=C(O)[C@@H]1[C@@H](C(=O)NCc2cccnc2)[C@@H]2C=C[C@@H]1O2	0%[11.4 µM]	-27%[11.5 µM]	0%[11.4 µM]	-1%[11.4 µM]	·	0%[11.4 µM]
O=S(=O)(c1ccc(Oc2ccc(S(=O)(=O)N3CCOCC3)cc2)cc1)N1CCOCC1	13%[11.4 µM]	-26%	1%	3%[11.4 µM]	·	8%[11.4 µM]
Cc1cc(C(=O)CN2C(=O)CCC2=O)c(C)n1Cc1ccccc1	?	-4%	-3%	1%	>57	?
Cc1cccc2cc(CN(CC3CCCO3)C(=O)c3ccncc3)c(=O)[nH]c12 (stereo not given)	-3%	-12%	3%	8%	>57	1%
CC(C)C(=O)Nc1ccc(N2CCN(S(C)(=O)=O)CC2)cc1	5%[11.4 µM]	6%	3%	-8%	>57	0%
